Assay outcomes: PubChem BioAssay, National Center for Advancing Translational Sciences (NCATS)
Compounds with a hit are over-represented: about 7.5% of the library has one in this group of screens.
Luc counter – Kinase-Glo luciferase inhibition (counter-screen). Kinase-Glo luciferase, ATP luminescence, 8 min. Potency, µM (top dose mostly 38.3 µM), for inactives: top-dose activity change, negative = inhibition, actives largely listed as inhibitors. Q27757. 0.28% of 200,000 active. AID 1379; also: % is scaled to controls: 0 for no effect and ±100 for the full control effect; nearly all actives have a fitted effect of over 60% in size
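Luminescence was the read-out, taken after 8-minute incubation at ambient temperature. Luciferase turned over luciferin with 10 uM ATP in imidazole pH 7.2 buffer containing KCl, MgCl2, Tween 20 and BSA.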
ELG1 genotox – induces genotoxicity in HEK293T cells with luciferase-tagged ELG1; HEK293T ELG1-luciferase reporter, luminescence, 16 h; Potency, µM (series often up to 46 µM), without a hit: at the highest dose activity change, positive = activation, hits mostly activators; 1.3% of 330,000 active; AID 504466; also: % of control where 0% means no effect; nearly all actives have a fitted effect of over 60% in size
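Genotoxic stress is detected as increased luminescence from luciferase-tagged ELG1 in HEK293T cells, measured with ONE-Glo after a 16 hr treatment at 37 °C.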
Rab9 promoter act – activates the Rab9 promoter | Huh7 Rab9 promoter-luciferase reporter, luminescence, 24 h | Potency, µM (highest dose often 9.22 µM), for the others: at the highest dose activation, negative = inhibition, usual class: activators | 2.8% of 320,000 active | AID 485297; also: % of control where 0% means no effect; nearly all actives have a fitted effect of over 60% in size
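Stable Rab9-luc Huh7, 1500 cells/well, 2 h settle; cmpd in DMSO, 24 h, 37 °C/5% CO2; luciferase reagent 10 min RT; luminescence.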
FLuc modulator – firefly luciferase modulation, counter-screen for miR-21 project. P08659. purified FLuc, Km substrates, luminescence inhibition. Potency, µM (doses to about 57.5 µM), without a hit: top-dose activity change, negative = inhibition, hits mostly inhibitors. 6.9% of 360,000 active;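 also: plate controls were vehicle for no effect and reference inhibitor for full effect; nearly all actives have a fitted effect of over 55% in size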
Target sequence (P08659 whole entry, looked up): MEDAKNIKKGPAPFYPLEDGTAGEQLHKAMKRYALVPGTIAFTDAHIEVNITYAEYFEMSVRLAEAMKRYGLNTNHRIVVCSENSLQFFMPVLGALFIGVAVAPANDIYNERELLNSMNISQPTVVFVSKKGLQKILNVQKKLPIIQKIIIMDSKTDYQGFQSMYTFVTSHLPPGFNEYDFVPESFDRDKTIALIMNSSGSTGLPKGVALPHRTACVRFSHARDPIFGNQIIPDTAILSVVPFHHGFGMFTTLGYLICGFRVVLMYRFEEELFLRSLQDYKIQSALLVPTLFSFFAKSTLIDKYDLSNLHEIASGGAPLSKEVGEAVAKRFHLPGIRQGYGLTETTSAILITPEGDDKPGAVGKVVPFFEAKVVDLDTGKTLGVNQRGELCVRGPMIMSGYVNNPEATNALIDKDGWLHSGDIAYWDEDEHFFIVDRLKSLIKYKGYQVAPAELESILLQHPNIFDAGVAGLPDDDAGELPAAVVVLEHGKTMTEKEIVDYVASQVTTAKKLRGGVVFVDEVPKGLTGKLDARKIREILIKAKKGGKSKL
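Purified P. pyralis luciferase (10nM final) with 10uM D-luciferin and 10uM ATP (Km levels) in 50mM Tris acetate pH 7.5, 10mM Mg acetate, 0.01% Tween-20, 0.05% BSA; qHTS 6-point titration, ~60 µM downward; luminescence read.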
SMN2 splice enh – enhancers of SMN2 splice variant expression; HEK293 SMN2-luciferase splicing reporter, luminescence, 30-36 h; 2.8% of 210,000 active; Potency, µM (top dose mostly 46.1 µM), inactives show top-dose activity change, positive = activation, hits mostly activators; also: % of control where 0% means no effect; nearly all actives have a fitted effect of over 55% in size
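HEK293 cells carry an SMN2 […]–luciferase reporter in which exon 7 inclusion puts luciferase in frame. Cells were plated 10-12 h before compound addition, then incubated 30-36 h at 37C. ONE-Glo luminescence was read; sodium butyrate at 4.5 mM final served as control.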
NPC1 promoter act – activators of NPC1 promoter | Huh7 NPC1 promoter luciferase reporter, 24 h | Potency, µM (series often up to 9.22 µM), inactives show at the top dose activation, most hits filed as activators | 2.4% of 320,000 active | AID 485313; also: % of control where 0% means no effect; nearly all actives have a fitted effect of over 60% in size
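Stable NPC1-promoter luciferase Huh7 line; cpd (DMSO) 24 h, 37 °C, 5% CO2; Amplite luciferase reagent 10 min RT; luminescence readout. qHTS format.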
Starred values were filed as active, the others as inactive; ? = inconclusive; · = no result shown; [ ] = another dose, or the depositor's remark. Calls follow the shape of the dose curve; as a rule, active = well fitted curve in the direction sought with a large enough effect; inconclusive = small, poorly fitted or top-dose-only effect, or another doubt; inactive = no such curve, though single readings can be large; an effect the other way counts as inactive or inconclusive. Potency is read from the fitted curve at half-maximal effect.

SMILES | Luc counter | ELG1 genotox | Rab9 promoter act | FLuc modulator | SMN2 splice enh | NPC1 promoter act
Fc1ccc(-c2csc(N3CCSCC3)n2)cc1 | 5% | 0% | 21% | 17µM* | -11% | 6%
O=C(Nc1ccc2[nH]ccc2c1)c1cccs1 | · | ? | 2µM* | 9.5µM* | · | 1.6µM*
COc1ccc(C(=O)NNc2ncnc3c2cnn3-c2ccccc2)cc1 | · | · | · | -9% | · | ·
O=C(Cc1ccccc1)Nc1nc(=O)c2ccccc2s1 | -3% | 4% | · | 5% | 1% | -2%
CCN(CC)S(=O)(=O)c1ccc2oc(C(=O)N(C)Cc3ccccc3)c(C)c2c1 | · | · | · | 0% | -14% | ·
COc1ccccc1/C=N/NC(=S)NCc1ccco1 | · | -2% | 1% | -3% | · | 2%
O=C(CN1C(=O)COc2ccc(S(=O)(=O)N3CCOCC3)cc21)NCc1ccc(F)cc1 | · | · | · | -3% | · | ·
CCCCNC(=O)C1CCN(S(=O)(=O)c2c(C)noc2/C=C\c2ccc(OC)cc2)CC1 | -1% | 10% | -2% | 1% | 0% | -2%
O=C(/C=C/c1ccc(-c2ccccc2[N+](=O)[O-])o1)c1ccc(F)cc1 | -3% | 0% | 14% | 13µM* | -4% | 4%
CCOc1ccccc1NC(=O)c1cc2c(=O)n(Cc3cccnc3)ccc2nc1C | · | · | · | 2% | · | ·
COc1ccc2cc3c(N)c(C(=O)N4CCCC4)sc3nc2c1 | -6% | ? | 1.4µM* | 2.7µM* | 11µM* | 1.8µM*
Cc1cc(N/N=C/c2ccccc2F)nc(NCc2ccccc2)n1 | · | -6% | 1% | 15µM* | · | -1%
O=C(c1ccco1)N1CCC2(CC1)CCN(C(c1ccccc1)c1ccccc1)CC2 | -1% | · | · | · | -5% | ·
COc1ccccc1N=Nc1c(C)[nH]n(-c2ccccc2)c1=O | · | -3% | ? | 11µM* | · | ?
CN(c1cccc(NC(=O)c2ccc(C(C)(C)C)cc2)c1)S(C)(=O)=O | 0% | -16% | ? | 0.48µM* | · | 11%
COc1ccc(NC(=O)NCc2ccccc2F)cc1OC | 2% | -1% | -2% | -4% | 11% | -2%
CC(=O)c1c(C)n(-c2ccc(C)cc2)c2ccc(OC(=O)COc3ccccc3)cc12 | · | · | · | 0% | -9% | ·
Cc1ccccc1Cn1c(=O)n(CCc2ccccc2)c(=O)c2c(C)c(C)sc21 | · | · | · | 4% | 8% | ·
CC(C)c1ccc(-c2nnc3n(CCc4ccccc4)c(=O)c4ccccc4n23)cc1 | · | · | · | 1% | · | ·
COc1c(/C=N/NC(=O)c2ccccc2O)c(CCN(C)C(C)=O)cc2c1OCO2 | -4% | 1% | 6% | 19µM* | 53% | -1%
O=C(Nc1cccc2nsnc12)c1ccc2c(c1)OCO2 | -15% | 9% | ? | 17µM* | 9% | ?
Cc1cccc(C[C@H](C(=O)O)N2C(=O)c3ccc(C(=O)O)cc3C2=O)c1 | · | · | -9% | 0% | · | -1%
Brc1ccc2nc(N3CCN(c4ccccc4)CC3)sc2c1 | 2% | 2.3µM* | 1µM* | ? | 3.2µM* | 1.8µM*
Cc1ccc(NC(=O)Cn2c(=O)oc3cc(S(=O)(=O)NCc4ccccc4)ccc32)cc1 | · | · | · | -19% | -10% | ·
Cc1ccc(NC(=O)N2CCN(C)c3ncccc32)cc1C | · | · | · | -1% | 0% | ·
COc1ccc2oc(=O)c(-c3csc(Nc4cccc(O)c4)n3)cc2c1 | -2% | 0% | -2% | 1.7µM* | ? | 11%
COc1cc(C(=O)Nc2cc(C)ccn2)ccc1OCC(=O)N1CCOCC1 | · | ? | 10% | ? | · | 1%
CCCCCc1ccc(-c2cn(Cc3ccc(C)cc3)nn2)cc1 | · | -6% | 3.5µM* | ? | · | ?
Cc1ccc(/C=N/n2c(-c3ccco3)n[nH]c2=S)cc1 | · | 0% | -5% | 0% | · | -1%
COc1ccc(C2CC(c3c(O)cc(C)oc3=O)=NCCS2)c(OC)c1 (stereo not given) | -10% | 10µM* | -7% | 11µM* | ? | ?
